# In all, about 1,300 compounds went through this assay and about 240 (18%) were called active. Roughly 8% stayed inconclusive and do not appear here. A selection follows. Results with a measured potency or affinity are listed apart. A number with no mark means an inactive call. The rule behind the calls is not given here.
# Assay: HepG2 cell cytotoxicity, dose response, cytotoxicity control, cherry-picked samples (AID 1159577);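 note: 0% = neutral control wells and -100% = positive control wells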
# Details: HepG2 cytotoxicity counterscreen, plate reader; series mostly up to 19.5 µM; activity change, negative = cytotoxicity: at the top concentration
row,Structure (SMILES),"activity change, negative = cytotoxicity"
1,O=C(C[C@H]1C=C[C@H](NC(=O)Cc2ccccn2)[C@H](CO)O1)NCCc1ccccc1,18.1%
2,C[C@H]1CN([C@@H](C)CO)S(=O)(=O)c2ccc(C#Cc3ccccc3)cc2O[C@@H]1CN(C)C(=O)C1CC1,5.15%
3,O=C(C[C@H]1C=C[C@@H](NC(=O)Nc2ccccc2F)[C@H](CO)O1)NCc1ccc(-c2ccccc2)cc1,-11.7%
4,COc1ccccc1C#Cc1ccc2c(c1)[C@H]1NCC[C@H]1[C@@H](CO)N2,-5.66%
5,O=C(c1cccc(F)c1)N1CC[C@H]2[C@H](CO)Nc3ccc(C#Cc4cccc(F)c4)cc3[C@H]21,-5.55%
6,O=C(c1ccccc1F)N1CC[C@H]2[C@H](CO)Nc3ccc(C#Cc4ccc(F)cc4)cc3[C@H]21,-4.6%
7,OC[C@@H]1Nc2ccc(C#Cc3cccc(F)c3)cc2[C@@H]2NCC[C@H]12,3.72%
8,COc1ccc(CN2C[C@@H](C)[C@H](OC)CN(C)C(=O)c3ccc(NC(=O)c4nc5ccccc5s4)cc3OC[C@H]2C)cc1,13.7%
9,CCCN(C)C[C@@H]1Oc2cc(C#Cc3ccccc3)ccc2S(=O)(=O)N([C@@H](C)CO)C[C@@H]1C,-10.6%
10,COc1cccc(NC(=O)N2[C@@H](CO)[C@H](c3ccccc3)[C@@H]2CNCC(C)C)c1,-1.48%
11,O=C(c1cccc(F)c1)N1CC(=O)N2[C@H](CO)[C@H](c3ccc(-c4cccnc4)cc3)[C@H]2C1,-1.35%
12,CO[C@H]1CN(C)C(=O)c2cc(NC(=O)c3cc(C)on3)ccc2OC[C@H](C)N(C(=O)C2CC2)C[C@H]1C,-7.36%
13,COc1ccc2c3c(n(C)c2c1)[C@@H](CO)N(C(=O)C1CC1)CC31CN(C(=O)Nc2cccc(F)c2)C1,8.97%
14,C[C@H](CO)N1C[C@H](C)[C@@H](CN(C)C(=O)c2ccccc2F)Oc2ncc(C#Cc3cccc(F)c3)cc2C1=O,13.4%
15,COCC#Cc1ccc([C@H]2[C@H](CO)N3C(=O)CN(C(=O)CN4CCOCC4)C[C@@H]23)cc1,5.71%
16,COc1ccc(C#Cc2ccc3c(c2)[C@@H]2[C@@H](CCN2C(=O)C2CCCC2)[C@H](CO)N3)cc1,0.018% [at 21 µM]
17,CC(C)(C)[S@@](=O)N1Cc2cc(C(=O)NCCN3CCCCC3)nc(-c3cccc(-c4ccc(C#N)cc4)c3)c2[C@H]1CCO,-27.2% [at 21 µM]
18,CN1CCN(C(=O)C[C@H]2C[C@@H]3c4cc(NC(=O)Nc5ccc(C(F)(F)F)cc5)ccc4O[C@@H]3[C@@H](CO)O2)CC1,23.3%
19,COCC(=O)N1CC2(C1)CN(C(=O)CN1CCOCC1)[C@@H](CO)c1c2c2ccc(OC)cc2n1C,-17.1%
20,CCCN(C)C[C@H]1Oc2cc(C#Cc3cccnc3)ccc2S(=O)(=O)N([C@H](C)CO)C[C@H]1C,-14.6%
21,CO[C@H]1CN(C)C(=O)c2ccc(NC(=O)CC(F)(F)F)cc2OC[C@@H](C)N(CC2CC2)C[C@H]1C,45.9% [at 21 µM]
22,CCCC#Cc1ccc2c(c1)O[C@H](CN(C)C(=O)Nc1ccc(OC)cc1)[C@H](C)CN([C@H](C)CO)S2(=O)=O,4.59%
23,N#Cc1ccc(-c2ccc3c(c2)[C@@H]2[C@@H](CCN2C(=O)C2CCC2)[C@@H](CO)N3)cc1,6.07%
24,COc1ccc(CN2CC3(CN(C(C)=O)C3)c3c([nH]c4cc(OC)ccc34)[C@@H]2CO)cc1,3.59%

row,Structure (SMILES),"activity change, negative = cytotoxicity"
1,COc1ccc2c3c([nH]c2c1)[C@@H](CO)N(C(C)=O)CC31CN(C(=O)CN2CCOCC2)C1,1.53%
2,COc1ccc(CN2CC3(C2)CN(Cc2ccc4c(c2)OCO4)[C@H](CO)c2[nH]c4cc(OC)ccc4c23)cc1,-18.4%
3,COc1ccc2c3c([nH]c2c1)[C@@H](CO)N(C(=O)CN(C)C)CC31CCN(CC2CCCCC2)CC1,-23.6%
4,CO[C@H]1CN(C)C(=O)c2cc(NC(=O)c3ccccc3F)ccc2OC[C@H](C)N(C)C[C@H]1C,-21.2%
5,COc1ccccc1CNC(=O)C[C@H]1C[C@@H]2c3cc(NC(=O)Nc4ccc(C(F)(F)F)cc4)ccc3O[C@@H]2[C@H](CO)O1,-37.6%
6,C[C@H]1CN([C@@H](C)CO)C(=O)Cc2cc(NC(=O)CCC(F)(F)F)ccc2O[C@H]1CN(C)S(C)(=O)=O,-7.8% [at 21 µM]
7,COc1ccccc1C#Cc1ccc2c(c1)[C@H]1[C@H](CCN1C(=O)CN1CCOCC1)[C@@H](CO)N2,-5.84%
8,CO[C@@H]1CN(C)C(=O)c2ccc(NC(=O)Nc3ccccc3F)cc2OC[C@@H](C)N(CC2CC2)C[C@H]1C,12.8%
9,C[C@H](CO)N1C[C@H](C)[C@H](CN(C)C(=O)Cc2ccncc2)Oc2cc(C#CC3CCCC3)ccc2S1(=O)=O,-14.7%
10,COc1ccc(CN2C[C@@H](C)[C@@H](OC)CN(C)C(=O)c3cc(NC(=O)c4nc5ccccc5s4)ccc3OC[C@H]2C)cc1,-3.74% [at 21 µM]
11,CCCN(C)C[C@@H]1Oc2cc(C#Cc3ccncc3)ccc2S(=O)(=O)N([C@H](C)CO)C[C@@H]1C,12.5%
12,COc1ccc(NC(=O)N(C)C[C@@H]2Oc3cc(-c4ccc(C)cc4)ccc3S(=O)(=O)N([C@H](C)CO)C[C@H]2C)cc1,-8.05%
13,CCS(=O)(=O)N1CCCCN2[C@H](CO)[C@H](c3ccc(C#Cc4ccccc4OC)cc3)[C@@H]2C1,-13.8%
14,CCC(=O)Nc1ccc2c(c1)OC[C@@H](C)N(Cc1cccc(F)c1)C[C@@H](C)[C@H](OC)CN(C)C2=O,-5.61%
15,CCCNC(=O)Nc1ccc2c(c1)OC[C@@H](C)N(Cc1ccccc1)C[C@@H](C)[C@H](OC)CN(C)C2=O,-18.6%
16,COCC(=O)N1[C@H](C#N)[C@@H](c2ccccc2C2=CCCC2)[C@@H]1CO,-6.44%
17,COc1ccc2c3c(n(C)c2c1)[C@H](CO)N(C(=O)Nc1ccc(F)cc1)CC31CN(C(=O)c2ccc3c(c2)OCO3)C1,-9.75%
18,C[C@@H]1CN([C@H](C)CO)C(=O)c2ccccc2-c2ccccc2CO[C@@H]1CN(C)Cc1ccc(C(F)(F)F)cc1,-2.81%
19,C[C@H]1CN([C@@H](C)CO)C(=O)c2ccccc2-c2ccccc2CO[C@H]1CN(C)Cc1cccc(C(F)(F)F)c1,-13.8%
20,C[C@@H]1CN([C@H](C)CO)C(=O)c2ccccc2-c2ccccc2CO[C@H]1CN(C)C(=O)Nc1cccc(C(F)(F)F)c1,-2.23% [at 21 µM]
21,C[C@H]1CN([C@@H](C)CO)C(=O)c2ccccc2-c2ccccc2CO[C@H]1CN(C)Cc1ccc(Oc2ccccc2)cc1,-19.8% [at 21 µM]
22,C[C@H]1CN([C@@H](C)CO)C(=O)c2ccccc2-c2ccccc2CO[C@H]1CN(C)Cc1ccc(-c2ccccc2)cc1,-6.19%
23,C[C@@H]1CN([C@@H](C)CO)C(=O)c2ccccc2-c2ccccc2CO[C@H]1CN(C)C(=O)Nc1cccc(C(F)(F)F)c1,-8.02% [at 21 µM]
24,C[C@H](CO)N1C[C@H](C)[C@H](CN(C)C(=O)Nc2ccc(N3CCCCC3)cc2)OCc2cnnn2CCCC1=O,7.84%

row,Structure (SMILES),"activity change, negative = cytotoxicity"
1,CCCC(=O)N1CC2(C1)CN(Cc1ccccc1F)[C@H](CO)c1c2c2ccc(OC)cc2n1C,-26.6%
2,COc1ccc2c3c([nH]c2c1)[C@@H](CO)N(Cc1cccc(Cl)c1)CC31CCN(C(C)=O)CC1,2.58%
3,CN(C)c1ccc2c(c1)[C@@H]1C[C@H](CC(=O)N3CCc4ccccc4C3)O[C@@H](CO)[C@@H]1O2,14.7%
4,CO[C@@H]1CN(C)C(=O)c2ccc(NC(=O)NC3CCCCC3)cc2OC[C@@H](C)N(CCc2ccccc2)C[C@H]1C,6.34% [at 21 µM]
5,O=C(Nc1ccc(F)cc1)N1C[C@H]2[C@@H](c3ccccc31)[C@@H](CO)N2Cc1cocn1,-1.49%
6,COc1ccc(NC(=O)N2CC3(C2)CN(C(=O)C2CCC2)[C@H](CO)c2c3c3ccc(OC)cc3n2C)cc1,17.1%
7,C/C=C/c1ccccc1[C@H]1[C@@H](C#N)N(C(=O)NC2CCCC2)[C@H]1CO,-37.1%
8,COc1ccc(-c2ccc3c(c2)[C@H]2[C@H](CCN2C(=O)NC2CCCC2)[C@H](CO)N3C)cc1,-7.82% [at 21 µM]
9,COc1ccc(-c2ccc3c(c2)[C@H]2[C@H](CCN2C(=O)C2CCCC2)[C@H](CO)N3C)cc1,-6.49%
10,O=C(c1ccc(F)cc1)N1CC(=O)N2[C@H](C1)[C@@H](c1ccc(-c3cccnc3)cc1)[C@@H]2CO,7.07%
11,CCCNC(=O)Nc1ccc2c(c1)C(=O)N(C)C[C@H](OC)[C@@H](C)CN(C(=O)C1CCOCC1)[C@H](C)CO2,-8.62%
12,CO[C@@H]1CN(C)C(=O)c2ccc(NC(=O)Nc3ccccc3F)cc2OC[C@@H](C)N(Cc2ccccc2F)C[C@H]1C,-9.23% [at 21 µM]
13,O=C1CN(S(=O)(=O)c2ccccc2)C[C@H]2[C@H](c3ccc(C#CCc4ccccc4)cc3)[C@@H](CO)N12,-9.33%
14,Cc1ccccc1S(=O)(=O)N1CC(=O)N2[C@H](CO)[C@H](c3ccc(C#CCC4CCCC4)cc3)[C@H]2C1,2.71%
15,O=C1CN(S(=O)(=O)c2ccccc2)C[C@@H]2[C@H](c3ccc(C#CCc4ccccc4)cc3)[C@@H](CO)N12,2.88%
16,Cc1ccccc1S(=O)(=O)N1CC(=O)N2[C@H](CO)[C@H](c3ccc(C#CC4CC4)cc3)[C@@H]2C1,28.6%
17,C[C@@H]1CN([C@@H](C)CO)C(=O)c2cccc(NC(=O)c3nc4ccccc4s3)c2O[C@H]1CN(C)C(=O)Nc1ccc2c(c1)OCO2,1.55%
18,CCNC(=O)c1cc2c(c(-c3cccc(-c4cc5ccccc5o4)c3)n1)[C@@H](CCO)N(C(=O)NC(C)C)C2,-12.2%
19,CC(C)(C)[S@](=O)N1Cc2cc(C(=O)NCCN3CCCCC3)nc(-c3cccc(-c4ccc(C#N)cc4)c3)c2[C@@H]1CCO,-3.55% [at 21 µM]
20,COc1ccccc1S(=O)(=O)N(C)C[C@@H]1Oc2cc(/C=C/c3ccccc3)ccc2S(=O)(=O)N([C@H](C)CO)C[C@H]1C,-16.5%
21,O=C(c1ccccc1F)N1CC(=O)N2[C@H](CO)[C@H](c3ccc(-c4cccnc4)cc3)[C@H]2C1,-9.99%
22,C[C@@H]1CN([C@@H](C)CO)C(=O)c2cccc(NC(=O)c3nc4ccccc4s3)c2O[C@H]1CN(C)C(=O)Nc1ccc(C(F)(F)F)cc1,28%

# — PubChem BioAssay AID1159577 (Broad Institute, 2015)
